According to the supplement of paper PMC13380429:
A number with no mark means an inactive call.

Tested on: Vero E6 infected with SARS-CoV-2
Test: inhibition of SARS-CoV-2 cytopathic effect; higher = more antiviral protection, active = above 15
Details: 48 h

Row | Structure (SMILES) | inhibition of SARS-CoV-2 cytopathic effect (1 nM) [%] | inhibition of SARS-CoV-2 cytopathic effect (8.33 nM) [%] | inhibition of SARS-CoV-2 cytopathic effect (100 nM) [%] | inhibition of SARS-CoV-2 cytopathic effect (833.33 nM) [%] | inhibition of SARS-CoV-2 cytopathic effect (10000 nM)
1 | OC[C@@H](O)[C@@H](O)CO [erythritol] | -0.84 | -2.36 | -2.74 | 0.56 | 0.5%
2 | Cc1cn([C@@H]2C[C@@H](O)[C@H](CO)O2)c(=O)[nH]c1=O [telbivudine] | 1 | -1.65 | -1.15 | -0.26 | 2.12%
3 | CCn1cc(C(=O)O)c(=O)c2cc3c(cc21)OCO3 [oxolinic-acid] | -1.5 | 0.26 | -1.8 | -0.9 | -3.06%
4 | CCCn1c(=O)[nH]c2nc(-c3ccc(S(=O)(=O)N4CCN(c5ccc(Cl)cc5)CC4)cc3)[nH]c2c1=O | -0.12 | 0.44 | -0.16 | 1.71 | 1.22%
5 | O=C(O)[C@H](Cc1c[nH]c2ccccc12)N1C(=O)c2ccccc2C1=O | 2.9 | 3.8 | -0.51 | -0.14 | 0.14%
6 | CCCCNc1ncc2c(-c3ccc(CN4CCN(C)CC4)cc3)cn([C@H]3CC[C@H](O)CC3)c2n1 | 1.92 | 2.77 | -0.22 | -9.69 | 7.04%
7 | Nc1ncnc2c1ncn2[C@@H]1O[C@H](COP(=O)(O)OP(=O)(O)OP(=O)(O)OP(=O)(O)OC[C@H]2O[C@@H](n3cnc4c(N)ncnc43)[C@H](O)[C@@H]2O)[C@@H](O)[C@H]1O [diadenosine-tetraphosphate] | 1.69 | 0.56 | 0.34 | 1.06 | -1.97%
8 | CC(C)(C)/[N+]([O-])=C/c1ccc(S(=O)(=O)O)cc1S(=O)(=O)O | -1.02 | -0.15 | -0.41 | 0.47 | 0.8%
9 | COc1ccc(NC(=O)c2ccc(-c3ccc(-c4noc(C)n4)cc3C)cc2)cc1OCCN(C)C | -0.44 | -0.62 | -0.42 | -0.17 | 5.11%
10 | O=S(=O)(c1cccc2c(O)nccc12)N1CCCNCC1 [hydroxyfasudil] | -1.12 | -1.29 | -1.81 | -2.35 | -0.71%
11 | CC(C)(S)C(=O)N[C@@H](CS)C(=O)O [bucillamine] | 0.66 | 4.25 | 5.04 | 3.9 | -4%
12 | C/C(=N\NC(=N)N)c1cc(NC(=O)CCCCCCCCC(=O)Nc2cc(/C(C)=N/NC(=N)N)cc(/C(C)=N/NC(=N)N)c2)cc(/C(C)=N/NC(=N)N)c1 [semapimod] | 1.18 | 2.42 | 5.39 | 7.62 | 7.5%
13 | c1coc(CNc2ncnc3[nH]cnc23)c1 [kinetin] | -0.75 | 1.25 | 1.35 | 3.24 | 2.8%
14 | c1cc(Nc2cc(C3CC3)n[nH]2)nc(Nc2ccc3[nH]cnc3c2)n1 | -2.31 | -1.82 | -0.35 | -0.79 | 5.62%
15 | CC(=O)NCCc1c[nH]c2ccccc12 [N-acetyltryptamine] | 0.9 | 2.35 | 2.28 | -0.38 | 2.53%
16 | O=C1/C(=C/c2ccccc2)C[C@@]2(O)[C@H]3Cc4ccc(O)c5c4[C@@]2(CCN3CC2CC2)[C@H]1O5 | -2.61 | 0.97 | 1.2 | 8.78 | -26.4%
17 | Cc1sc(C)c(C(=O)NC2(c3ccc(C(=O)O)cc3)CC2)c1Cc1ccc(C(F)(F)F)cc1 | -1.32 | -0.56 | -0.49 | -1.38 | 1.12%
18 | Cc1c(O)cccc1C(=O)N[C@@H](CSc1ccccc1)[C@H](O)CN1C[C@H]2CCCC[C@H]2C[C@H]1C(=O)NC(C)(C)C [nelfinavir] | -4.7 | -3.72 | -1.32 | 3.72 | 43.2% (active)
19 | CCN(CCO)CCCC(C)Nc1ccnc2cc(Cl)ccc12 (stereo not given) [hydroxychloroquine] | -0.29 | 2.78 | -0.76 | 0 | -0.85%
20 | C=CC(=O)Nc1cccc(Nc2nc(Nc3ccc(N4CCN(C(C)=O)CC4)cc3OC)ncc2C(F)(F)F)c1 [rociletinib] | -0.09 | -1.67 | -0.14 | -2.42 | -11.9%

Row | Structure (SMILES) | inhibition of SARS-CoV-2 cytopathic effect (1 nM) [%] | inhibition of SARS-CoV-2 cytopathic effect (8.33 nM) [%] | inhibition of SARS-CoV-2 cytopathic effect (100 nM) [%] | inhibition of SARS-CoV-2 cytopathic effect (833.33 nM) [%] | inhibition of SARS-CoV-2 cytopathic effect (10000 nM)
21 | NC(=O)CCCCC1CCSS1 (stereo not given) [lipoamide] | 1.2 | 1.81 | -0.52 | -3.3 | 3.78%
22 | Nc1nc2c(cnn2CCc2ccccc2)c2nc(-c3ccco3)nn12 | 1.74 | 1.86 | -4.65 | -2.26 | -2.96%
23 | Oc1ccc2c3c1O[C@H]1c4oc5ccccc5c4C[C@@]4(O)[C@@H](C2)N(CC2CC2)CC[C@]314 [naltriben] | 0.92 | -0.89 | 0.12 | -0.45 | -2.94%
24 | O=S1(=O)CCN(CN2CCS(=O)(=O)NC2)CN1 [taurolidine] | 0.08 | 2.04 | -0.86 | -0.85 | 0.19%
25 | CCCNCC(O)COc1ccccc1C(=O)CCc1ccccc1 (stereo not given) [propafenone] | -2.13 | -0.69 | 2.83 | 3.83 | -0.5%
26 | COc1ccc(/C=C\c2cc(OC)c(OC)c(OC)c2)cc1O [combretastatin-A-4] | 1.94 | 1.57 | -1.22 | -2.08 | -0.45%
27 | Cn1c(=O)[nH]c2ncn(C)c2c1=O [paraxanthine] | 1.63 | 1.68 | 0.01 | 2.99 | -0.26%
28 | Nc1nc(=O)n([C@H]2C[C@H](O)[C@@H](CO)O2)cc1Cl [cytochlor] | 0.97 | 0.46 | 0.45 | 1.92 | -1.33%
29 | CN1CCN(c2ccc(C(=O)Nc3n[nH]c4ccc(Cc5cc(F)cc(F)c5)cc34)c(NC3CCOCC3)c2)CC1 [entrectinib] | 4 | 2.95 | -2.01 | -2.36 | -12.4%
30 | Nc1ncnc2c1c(-c1cnc3[nH]ccc3c1)nn2C1CCCC1 | -1.07 | -0.16 | 0.41 | -3.88 | -16.5%
31 | O=C(CCCN1CCC(O)(c2ccc(Cl)cc2)CC1)c1ccc(F)cc1 [haloperidol] | 0.65 | 1.48 | -0.07 | 0.5 | -1.23%
32 | COc1ccc([C@]2(C#N)CC[C@@H](C(=O)O)CC2)cc1OC1CCCC1 [cilomilast] | -1.82 | -3.26 | -2.36 | -1.23 | -0.83%
33 | c1ccc(-c2nn3c(c2-c2ccnc4cc(OCCN5CCOCC5)ccc24)CCC3)nc1 | -0.68 | 0.41 | 1.87 | -0.96 | 0.94%
34 | CC(C)n1nc(-c2cc3cc(O)ccc3[nH]2)c2c(N)ncnc21 | 1.52 | 2.09 | 1.4 | 2.07 | -1.69%
35 | CCCN(CCC)C(=O)Cc1c(-c2ccc(Cl)cc2)nc2ccc(Cl)cn12 [alpidem] | -5.3 | -6.64 | -7.76 | -6.87 | -3.74%
36 | COc1ccc2c(Oc3ccc(NC(=O)c4c(C)n(CC(C)(C)O)n(-c5ccccc5)c4=O)nc3)ccnc2c1 | 2.46 | 1.91 | -0.28 | -1.35 | -0.65%
37 | O=c1[nH]cnc2c([C@@H]3N[C@H](CO)[C@@H](O)[C@H]3O)c[nH]c12 [forodesine] | -0.75 | 0.06 | -1.79 | -1.77 | -2.56%
38 | Oc1ccc(Cl)c2cccnc12 [cloxyquin] | 1.22 | 0.37 | 2.68 | 3.29 | -0.16%
39 | O=C(COc1cccc2c(=O)[nH]ccc12)c1ccccc1 | -1.31 | 1.84 | -0.2 | -0.52 | 0.99%
